# In PubChem BioAssay (EPA / NIEHS):
# Active and inactive are the calls of the source. How the source made its calls: active means hit-call score of the fitted dose curve at least 0.9, where 1 is the maximum; inactive means score below 0.9.
# Tests used:
# [1] = read-out: Interleukin-6 (IL6), IL6 (gene 3569); assay: BSK_CASM3C_IL6: BioMAP Diversity Plus: CASM3C Assay for Interleukin-6 (IL6) Biomarker Activity for (AID 2283040); conditions: primary human coronary artery smooth muscle cells; actives raise or lower the signal
# [2] = read-out: Tissue plasminogen activator (tPA), PLAT (gene 5327); assay: BSK_BE3C_tPA: BioMAP Diversity Plus: BE3C Assay for Tissue plasminogen activator (tPA) Biomarker Activity (AID 2283041); conditions: primary human bronchial epithelial cells; actives raise or lower the signal;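 further: tPA level quantified by ELISA one day after compound addition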
# Outline: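 tPA measured by ELISA 24 h after dosing human primary bronchial epithelial cells (BE3C system). Changes in either direction were fitted against DMSO. Parallel cultures were stained with SRB to flag overt cytotoxicity.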
# [3] = read-out: Interleukin-8 (IL8), CXCL8 (gene 3576); assay: BSK_CASM3C_IL8: BioMAP Diversity Plus: CASM3C Assay for Interleukin-8 (IL8) Biomarker Activity (AID 2283042); conditions: primary human coronary artery smooth muscle cells; actives raise or lower the signal;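 further: IL-8 protein level quantified by ELISA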
# [4] = read-out: Human Leukocyte Antigen - DR isotype (HLADR), HLA-DRA (gene 3122); assay: BSK_CASM3C_HLADR: BioMAP Diversity Plus: CASM3C Assay for Human Leukocyte Antigen - DR isotype (HLADR) Biomarker Activity (AID 2283043); conditions: primary human coronary artery smooth muscle cells; actives raise or lower the signal;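 further: cell-surface HLA-DR protein level quantified by ELISA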
# [5] = read-out: Macrophage colony-stimulating factor (MCSF), CSF1 (gene 1435); assay: BSK_CASM3C_MCSF: BioMAP Diversity Plus: CASM3C Assay for Macrophage colony-stimulating factor (MCSF) Biomarker Activity (AID 2283044); conditions: primary human coronary artery smooth muscle cells; actives raise or lower the signal;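 further: M-CSF protein amount quantified by ELISA after 24 h exposure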
# [6] = read-out: Low-density lipoprotein receptor (LDLR), LDLR (gene 3949); assay: BSK_CASM3C_LDLR: BioMAP Diversity Plus: CASM3C Assay for Low-density lipoprotein receptor (LDLR) Biomarker Activity (AID 2283045); conditions: primary human coronary artery smooth muscle cells; actives raise or lower the signal;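 further: LDLR protein level on the cell surface quantified by ELISA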
# [7] = read-out: Monocyte Chemoattractant Protein-1 (MCP1), CCL2 (gene 6347); assay: BSK_CASM3C_MCP1: BioMAP Diversity Plus: CASM3C Assay for Monocyte Chemoattractant Protein-1 (MCP1) Biomarker Activity (AID 2283046); conditions: primary human coronary artery smooth muscle cells; actives raise or lower the signal;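 further: MCP-1 level quantified by ELISA 24 h after dosing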
# [8] = BSK_CASM3C_Proliferation: Cell Proliferation Assessment in the BioMAP Diversity Plus: CASM3C Assay (AID 2283047); conditions: primary human coronary artery smooth muscle cells;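 further: sulforhodamine B total protein stain as relative cell number at 560 nm; sub-confluent cells exposed 48 h before staining; fitted both ways against DMSO so gain or loss of cell number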
# [9] = read-out: Monokine induced gamma interferon (MIG), CXCL9 (gene 4283); assay: BSK_CASM3C_MIG: BioMAP Diversity Plus: CASM3C Assay for Monokine induced gamma interferon (MIG) Biomarker Activity (AID 2283048); conditions: primary human coronary artery smooth muscle cells; actives raise or lower the signal;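 further: MIG protein level measured by ELISA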
# [10] = read-out: serum amyloid A (SAA), SAA1 (gene 6288); assay: BSK_CASM3C_SAA: BioMAP Diversity Plus: CASM3C Assay for serum amyloid A (SAA) Biomarker Activity (AID 2283049); conditions: primary human coronary artery smooth muscle cells; actives raise or lower the signal;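 further: SAA protein level quantified by ELISA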
# [11] = BSK_CASM3C_SRB: Viability Assessment in the BioMAP Diversity Plus: CASM3C Assay (AID 2283050); conditions: primary human coronary artery smooth muscle cells;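 further: total protein by SRB staining as cytotoxicity measure in parallel cultures; cells exposed to compound for 24 h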
# [12] = read-out: Thrombomodulin, THBD (gene 7056); assay: BSK_CASM3C_Thrombomodulin: BioMAP Diversity Plus: CASM3C Assay for Thrombomodulin Biomarker Activity (AID 2283051); conditions: primary human coronary artery smooth muscle cells; actives raise or lower the signal;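 further: thrombomodulin protein level measured by ELISA 24 h after dosing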
# [13] = read-out: Tissue Factor, F3 (gene 2152); assay: BSK_CASM3C_TissueFactor: BioMAP Diversity Plus: CASM3C Assay for Tissue Factor Biomarker Activity (AID 2283052); conditions: primary human coronary artery smooth muscle cells; actives raise or lower the signal;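 further: cell surface tissue factor protein level read by ELISA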
# [14] = read-out: Interferon-gamma inducible Protein 10 (IP10), CXCL10 (gene 3627); assay: BSK_hDFCGF_IP10: BioMAP Diversity Plus: hDFCGF Assay for Interferon-gamma inducible Protein 10 (IP10) Biomarker Activity (AID 2283053); conditions: primary human foreskin fibroblasts; actives raise or lower the signal
# Outline: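 ELISA quantification of IP-10 after a 24 h chemical exposure of human dermal foreskin fibroblast primary cultures. Both increases and decreases versus DMSO fitted.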
# [15] = read-out: Urokinase-type plasminogen activator receptor (uPAR), PLAUR (gene 5329); assay: BSK_CASM3C_uPAR: BioMAP Diversity Plus: CASM3C Assay for Urokinase-type plasminogen activator receptor (uPAR) Biomarker Activity (AID 2283054); conditions: primary human coronary artery smooth muscle cells; actives raise or lower the signal;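 further: cell-surface uPAR protein level quantified by ELISA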
# [16] = read-out: Vascular cell adhesion molecule 1 (VCAM1), VCAM1 (gene 7412); assay: BSK_CASM3C_VCAM1: BioMAP Diversity Plus: CASM3C Assay for Vascular cell adhesion molecule 1 (VCAM1) Biomarker Activity (AID 2283055); conditions: primary human coronary artery smooth muscle cells; actives raise or lower the signal;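 further: VCAM-1 protein level quantified by ELISA on the cells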
# [17] = read-out: Collagen III, COL3A1 (gene 1281); assay: BSK_hDFCGF_CollagenIII: BioMAP Diversity Plus: hDFCGF Assay for Collagen III Biomarker Activity (AID 2283056); conditions: primary human foreskin fibroblasts; actives raise or lower the signal
# Outline: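 Response relative to DMSO, fitted in both directions, reflects ELISA-measured collagen III in human primary skin fibroblasts 24 h after compound addition.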
# [18] = read-out: Epidermal growth factor receptor (EGFR), EGFR (gene 1956); assay: BSK_hDFCGF_EGFR: BioMAP Diversity Plus: hDFCGF Assay for Epidermal growth factor receptor (EGFR) Biomarker Activity (AID 2283057); conditions: primary human foreskin fibroblasts; actives raise or lower the signal
# Outline: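 EGFR levels by ELISA in human dermal fibroblast cultures, 24 h post-treatment, fitted bidirectionally versus DMSO. Parallel wells stained with sulforhodamine B to detect overt cytotoxicity.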
# [19] = read-out: Interleukin-8 (IL8), CXCL8 (gene 3576); assay: BSK_hDFCGF_IL8: BioMAP Diversity Plus: hDFCGF Assay for Interleukin-8 (IL8) Biomarker Activity (AID 2283058); conditions: primary human foreskin fibroblasts; actives raise or lower the signal
# Outline: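 Fibroblast monolayers (human foreskin, hDFCGF) received test chemical for 24 h before ELISA detection of IL-8; either increases or decreases relative to DMSO count as activity.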
# [20] = BSK_hDFCGF_Proliferation: Cell Proliferation Assessment in the BioMAP Diversity Plus: hDFCGF Assay (AID 2283059); conditions: primary human foreskin fibroblasts;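 further: curves fitted for both rise and fall of signal versus DMSO baseline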
# Outline: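 Total protein read at 560 nm after 0.1% SRB staining of TCA-fixed human skin fibroblasts, […]. Activity is fitted in both directions relative to DMSO as baseline.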
smiles,measurement,setting,value
CCCCOC(=O)CCCCCCCCC(=O)OCCCC,outcome,[1],inactive
same,outcome,[2],inactive
same,outcome,[3],inactive
same,outcome,[4],inactive
same,outcome,[5],inactive
same,outcome,[6],inactive
same,outcome,[7],inactive
same,outcome,[8],inactive
same,outcome,[9],inactive
same,outcome,[10],inactive
same,outcome,[11],inactive
same,outcome,[12],inactive
same,outcome,[13],inactive
same,outcome,[14],inactive
same,outcome,[15],inactive
same,outcome,[16],inactive
same,outcome,[17],inactive
same,outcome,[18],inactive
same,outcome,[19],inactive
same,outcome,[20],inactive
C=CCOC(=O)c1ccccc1C(=O)OCC=C,outcome,[1],inactive
same,outcome,[2],inactive
same,outcome,[3],inactive
same,outcome,[4],inactive
same,outcome,[5],inactive
same,outcome,[6],inactive
same,outcome,[7],inactive
same,outcome,[8],inactive
same,outcome,[9],inactive
same,outcome,[10],inactive
same,outcome,[11],inactive
same,outcome,[12],inactive
same,outcome,[13],inactive
same,outcome,[14],inactive
same,outcome,[15],inactive
same,outcome,[16],inactive
same,outcome,[17],inactive
same,outcome,[18],inactive
same,outcome,[19],inactive
same,outcome,[20],inactive
Cc1cccc(C)c1O,outcome,[1],inactive
same,outcome,[2],inactive
same,outcome,[3],inactive
same,outcome,[4],inactive
same,outcome,[5],inactive
same,outcome,[6],inactive
same,outcome,[7],inactive
same,outcome,[8],inactive
same,outcome,[9],inactive
same,outcome,[10],inactive
same,outcome,[11],inactive
same,outcome,[12],inactive
same,outcome,[13],inactive
same,outcome,[14],inactive
same,outcome,[15],inactive
same,outcome,[16],inactive
same,outcome,[17],inactive
same,outcome,[18],inactive
same,outcome,[19],inactive
same,outcome,[20],inactive
Cc1ccc(C)c(O)c1C,outcome,[1],inactive
same,outcome,[2],inactive
same,outcome,[3],inactive
same,outcome,[4],inactive
same,outcome,[5],inactive
same,outcome,[6],inactive
same,outcome,[7],inactive
same,outcome,[8],inactive
same,outcome,[9],inactive
same,outcome,[10],inactive
same,outcome,[11],inactive
same,outcome,[12],inactive
same,outcome,[13],inactive
same,outcome,[14],inactive
same,outcome,[15],inactive
same,outcome,[16],inactive
same,outcome,[17],inactive
same,outcome,[18],inactive
same,outcome,[19],inactive
same,outcome,[20],inactive
CCCCCCCCCCCC(=O)OC,outcome,[1],inactive
same,outcome,[2],inactive
same,outcome,[3],inactive
same,outcome,[4],inactive
same,outcome,[5],inactive
same,outcome,[6],inactive
same,outcome,[7],inactive
same,outcome,[8],inactive
same,outcome,[9],inactive
same,outcome,[10],inactive
same,outcome,[11],inactive
same,outcome,[12],inactive
same,outcome,[13],inactive
same,outcome,[14],inactive
same,outcome,[15],inactive
same,outcome,[16],inactive
same,outcome,[17],inactive
same,outcome,[18],inactive
same,outcome,[19],inactive
same,AC50,[20],28.9 µM (active)
CC(=O)Oc1ccccc1C(=O)O,outcome,[1],inactive
same,outcome,[2],inactive
same,outcome,[3],inactive
same,outcome,[4],inactive
same,outcome,[5],inactive
same,outcome,[6],inactive
same,outcome,[7],inactive
same,outcome,[8],inactive
same,outcome,[9],inactive
same,outcome,[10],inactive
same,outcome,[11],inactive
same,outcome,[12],inactive
same,outcome,[13],inactive
same,outcome,[14],inactive
same,outcome,[15],inactive
same,outcome,[16],inactive
same,outcome,[17],inactive
same,outcome,[18],inactive
same,outcome,[19],inactive
same,outcome,[20],inactive
CC(=O)OCCOCCOCCOC(C)=O,outcome,[1],inactive
same,outcome,[2],inactive
same,outcome,[3],inactive
same,outcome,[4],inactive
same,outcome,[5],inactive
same,outcome,[6],inactive
same,outcome,[7],inactive
same,outcome,[8],inactive
same,outcome,[9],inactive
same,outcome,[10],inactive
same,outcome,[11],inactive
same,outcome,[12],inactive
same,outcome,[13],inactive
same,outcome,[14],inactive
same,outcome,[15],inactive
same,outcome,[16],inactive
same,outcome,[17],inactive
same,outcome,[18],inactive
same,outcome,[19],inactive
same,outcome,[20],inactive
C[C@]12C=CC(=O)C=C1CC[C@@H]1[C@@H]2C(=O)C[C@@]2(C)[C@H]1CC[C@]2(O)C(=O)CO,AC50,[1],704 nM (active)
same,outcome,[2],inactive
same,AC50,[3],184 nM (active)
same,outcome,[4],inactive
same,AC50,[5],243 nM (active)
same,outcome,[6],inactive
same,AC50,[7],242 nM (active)
same,outcome,[8],inactive
same,outcome,[9],inactive
same,AC50,[10],699 nM (active)
same,outcome,[12],inactive
same,outcome,[13],inactive
same,outcome,[14],inactive
same,AC50,[15],239 nM (active)
same,outcome,[16],inactive
same,outcome,[17],inactive
same,outcome,[18],inactive
same,outcome,[19],inactive
same,outcome,[20],inactive
